Hit rate of the full screen: of about 370,000 compounds, about 4,100 (1.1%) were called active. Only a selection was taken, and actives are over-represented in it overall. Values without a mark were called inactive.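 The calls were made as follows: active = inhibition above the mean over all tested compounds plus 3 SD (cut at about 3.6% in these data); inactive = the rest.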
Assay: DAX1 (NR0B1) inhibitors on StAR promoter, primary screen, cell-based, luminescence, SF-1 (NR5A1), full-length DAX-1 (AID 652010);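 also: 0% = DAX-1 cells with DMSO and 100% = cells lacking DAX-1 with DMSO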
Settings: HEK293T StAR-luciferase reporter, SF-1/DAX-1 repression relief; at 6.8 µM; stronger effect = higher value

Row | SMILES | inhibition
1 | COC(C(=O)Nc1ccc(S(=O)(=O)Nc2ccc(C)c(C)c2)cc1)c1ccccc1 (configuration not stated) | -1.03%
2 | COc1cccc(/C=C/C(=O)Nc2ccc3c(c2)OCCO3)c1 | 5.36% (active)
3 | O=C(CSc1cccc[n+]1[O-])NCCCc1ccccc1 | -0.54%
4 | CSCCC(NC(=O)c1ccco1)C(=O)OCC(=O)Nc1ncc(Cl)c(C)c1Cl (configuration not stated) | -0.11%
5 | COc1ccccc1N(C)S(=O)(=O)c1ccc(C(=O)NC2CCCCCC2)cc1 | -0.26%
6 | Clc1ccc(C(Cn2ccnc2)OCc2ccsc2Cl)c(Cl)c1 (configuration not stated) | -1.62%
7 | CC(C)c1cc(C(=O)N/N=C/c2ccoc2)c(O)c(C(C)C)c1 | -0.83%
8 | O=C(Nc1ccccc1)c1ccccc1Br | 4.1% (active)
9 | COc1cc(Cl)ccc1OCc1cc(C(=O)N2CC[C@@H]3CCCC[C@H]3C2)no1 | 3.53%
10 | CC(=O)OCCN1CCCC12CCC(c1ccccc1)CC2 (configuration not stated) | -0.24%
11 | N#Cc1cccc(OC(=O)c2ccc3c(=O)n4c(nc3c2)CCC4)c1 | -0.02%
12 | Cc1cnc(C(=O)OCC(=O)NCCCc2ccccc2)cn1 | 1.25%
13 | COc1cc(/C=C/CO)cc(OC)c1O[C@@H]1O[C@H](CO)[C@@H](O)[C@H](O)[C@H]1O | 0.72%
14 | C=CCn1c(C)cc(C(=O)CN2C(=O)c3ccccc3C2=O)c1C | 3.9% (active)
15 | CCOC(=O)C1CCCN(C(=O)c2cc(-c3cccs3)oc2C)CC1 (configuration not stated) | -0.69%
16 | Cc1[nH]nc2c1C(c1ccc(Br)cc1)NC2=O (configuration not stated) | -0.04%
17 | O=C(NC(=S)Nc1ccc(Br)cc1F)C1CCCCC1 | 3.34%
18 | Cn1nc(C(C)(C)C)c(NC(=O)c2sccc2Cl)c1C(C)(C)C | -0.4%
19 | O=C(Nc1ccccc1)Nc1nnc(COc2ccccc2F)s1 | 0.16%
20 | COc1cccc(C(=O)Nc2ccc3nc4n(c(=O)c3c2)CCCCC4)c1 | -0.05%
21 | COC(=O)c1ccc(CSc2nnc(NC(C)C)s2)cc1 | -0.08%

Row | SMILES | inhibition
22 | O=C(NCCc1ccccc1)c1c[nH]c2ccc(F)cc2c1=O | -0.4%
23 | CSCCC(NC(=O)c1ccco1)C(=O)Nc1cc(C)ccn1 (configuration not stated) | 11% (active)
24 | Cc1ccc(CS(=O)Cc2ccc(C(=O)N3CCOCC3)o2)cc1 (configuration not stated) | -0.29%
25 | O=C(CN1CCC(NC(=O)NCc2ccccc2)CC1)Nc1ccc2c(c1)OCCO2 | -0.91%
26 | Clc1ccc(-n2c(COc3ccccc3)nnc2SCc2nc3ccccc3[nH]2)cc1 | 0.06%
27 | COP(=O)(O)CNC(=O)OCc1ccccc1 | -0.36%
28 | CCOC(=O)[C@]12CCCC=C1N(Cc1ccc(OC)cc1)C(=O)[C@@H]2CC(=O)N1CCOCC1 | 0.04%
29 | O=C(CCc1ccccc1)Nc1ccc(NC(=O)C2CC2)nc1 | -0.05%
30 | N#Cc1ccc(CSc2nnc3ccccn23)cc1 | -0.37%
31 | CCN(CC)S(=O)(=O)c1cccc(NC(=O)c2ccc(S(=O)(=O)N3CCCC3)cc2)c1 | -3.89%
32 | Cc1ccc(NC(=S)Nc2ncccc2C)c(C)c1 | 4.16% (active)
33 | O=C(c1ccncc1)N1CC[C@H]2[C@H](CCCN2Cc2ccc(F)cc2)C1 | -0.35%
34 | COc1cc(C(C)=O)ccc1OC(=O)CN1C(=O)c2ccccc2C1=O | -0.4%
35 | COc1ccc(NC(=O)C2=CC(c3ccc(OC)c(OC)c3)=NS(=O)(=O)N2C)cc1 | -5%
36 | Nc1nc2c(ncn2[C@@H]2O[C@H](CNS(=O)(=O)N3CCc4ccccc4C3)[C@@H](O)[C@H]2O)c(=O)[nH]1 | -0.84%
37 | O=C(NCCc1ccc(F)cc1)c1n[nH]c2ccccc12 | 1.23%
38 | O=C1C(C=NCC2CCCO2)=C(O)c2ccccc21 (configuration not stated) | 4.59% (active)
39 | COc1cc(C2CC(=O)Oc3cc(OC)c(OC)c(OC)c32)cc(OC)c1OC (configuration not stated) | 0.24%
40 | CC(=O)OC12CCCN(C1)/C(=C/c1ccncc1)C2 (configuration not stated) | 0.29%
41 | Cc1sc2ncnc(N3CCC(C(=O)Nc4nc5ccc(Cl)cc5s4)CC3)c2c1C | 4.32% (active)
42 | O=C(NCCCCCCCCCNC(=O)C(F)(F)F)C(F)(F)F | 0.58%

Row | SMILES | inhibition
43 | Cc1ccc(OCC(=O)Oc2ccccc2[N+](=O)[O-])cc1 | 0.05%
44 | CCCCCCCCN1C(=O)[C@@H](CC(=O)N2CCN(C(=O)OCC)CC2)C[C@@]2(C(=O)OC)C1=C[C@H](C1CCCC1)O[C@@H]2C | 0.13%
45 | COc1ccc(NC(=O)CN2C(=O)CSc3ccc(S(=O)(=O)N4CCC(C)CC4)cc32)cc1 | -0.14%
46 | Cc1ccc(-c2nnc(SCC(=O)Nc3ccc(Oc4ccccc4)cc3)n2Cc2ccco2)cc1 | -2.13%
47 | COc1ccc(N2CCN(CCNS(=O)(=O)c3ccc([N+](=O)[O-])cc3)CC2)cc1 | -1.45%
48 | COC(=O)Nc1nc2ccc(C(=O)C3CC3)cc2[nH]1 | 7.48% (active)
49 | COC(=O)C12C=C3CC(c4ccccc4)=C3C(=O)N1Cc1[nH]c3ccccc3c1C2 (configuration not stated) | 0.17%
50 | O=C(CSc1nc2ccccc2n1Cc1ccccc1Cl)N/N=C\c1c[nH]c2ccccc12 | -0.91%
51 | CCOC(=O)c1cccc(NC(=O)CN(C)S(=O)(=O)c2ccc(-c3cocn3)s2)c1 | -0.38%
52 | Clc1ccc2nc(CSc3ccccc3)cn2c1 | 4.45% (active)
53 | O=C(NCc1ccc(Cl)cc1)C1CCCN(c2nc3ccccc3o2)C1 (configuration not stated) | 0.95%
54 | COc1ccc(CCOC2OC(CO)C(OC(=O)/C=C/c3ccc(O)c(OC)c3)C(O[C@H]3O[C@@H](C)[C@H](O)[C@@H](O)[C@H]3O)C2O)cc1O (some centres not stated) | 4.55% (active)
55 | COc1ccc2c(C(C)c3ccc(N)cc3)cn(C)c2c1 (configuration not stated) | 0.02%
56 | O=C(NCc1ccccc1Cl)C1CCCN1S(=O)(=O)c1ccc(F)cc1 (configuration not stated) | -0.27%
57 | O=C(CN1C(=O)c2ccccc2S1(=O)=O)N1CCc2ccccc21 | -2.91%
58 | CCn1c(SCC(=O)NCC2CCCO2)nc2ccccc21 (configuration not stated) | 0.35%
59 | O=C(CSCc1ccccc1)N1CCc2ccccc21 | 3.64% (active)
60 | O=C1N(c2ccccc2)C(=Nc2ccccc2)SC12CC2 | -0.44%
61 | CCOc1ccc(NC(=O)COc2ccc(S(=O)(=O)N3CCCC3)cc2)cc1 | -0.61%
62 | O=C(NCc1cccs1)C1CCCN(S(=O)(=O)c2ccc([N+](=O)[O-])cc2)C1 (configuration not stated) | -0.52%

— PubChem BioAssay AID652010 (The Scripps Research Institute Molecular Screening Center, 2013)
